Measurements taken from PubChem BioAssay (NCI).
About 83,000 compounds went through this panel and 20% of them were active in at least one assay; those are over-represented in the sample as a whole.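 Each cell line was grown in a 96-well plate and treated with one concentration of compound for 48 hours. Values below 10 were considered active.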 Activity calls are given as the source filed them.

What was measured:
Experiment in all cases: NCI-60 one-dose screen, 48 h (100 = growth as untreated, 0 = no growth, -100 = all killed)
Conditions in all cases: 10 µM
SR leukemia = system: SR leukemia
RPMI-8226 leukemia = system: RPMI-8226 leukemia
OVCAR-8 ovarian = system: OVCAR-8 ovarian
OVCAR-5 ovarian = system: OVCAR-5 ovarian
OVCAR-4 ovarian = system: OVCAR-4 ovarian
SK-OV-3 ovarian = system: SK-OV-3 ovarian
IGROV1 ovarian = system: IGROV1 ovarian
OVCAR-3 ovarian = system: OVCAR-3 ovarian
HS 578T breast = system: HS 578T breast
NCI/ADR-RES ovarian = system: NCI/ADR-RES ovarian
T-47D breast = system: T-47D breast
BT-549 breast = system: BT-549 breast
MDA-MB-435 melanoma = system: MDA-MB-435 melanoma
SW-620 colon = system: SW-620 colon
MCF7 breast = system: MCF7 breast
HCT-116 colon = system: HCT-116 colon
HCC-2998 colon = system: HCC-2998 colon
KM12 colon = system: KM12 colon

Row | Structure (SMILES) | growth (SR leukemia) | growth (RPMI-8226 leukemia) | growth (OVCAR-8 ovarian) | growth (OVCAR-5 ovarian) | growth (OVCAR-4 ovarian) | growth (SK-OV-3 ovarian) | growth (IGROV1 ovarian) | growth (OVCAR-3 ovarian) | growth (HS 578T breast) | growth (NCI/ADR-RES ovarian) | growth (T-47D breast) | growth (BT-549 breast) | growth (MDA-MB-435 melanoma) | growth (SW-620 colon) | growth (MCF7 breast) | growth (HCT-116 colon) | growth (HCC-2998 colon) | growth (KM12 colon)
1 | O=C(CCCSc1nc(-c2ccccc2)cc(-c2ccc(Cl)cc2)n1)NO | 26.3% (inactive) | -6.47% (active) | 14.2% (inactive) | 9.63% (active) | 22.3% (inactive) | 11.7% (inactive) | 22.3% (inactive) | 7.27% (active) | 50.9% (inactive) | -22% (active) | 23.3% (inactive) | 38.6% (inactive) | 21.9% (inactive) | 17.4% (inactive) | 4.12% (active) | 11.9% (inactive) | 12.7% (inactive) | 24.7% (inactive)
2 | CC(=O)[C@@]12O[C@](C)(c3ccccc3)O[C@@H]1CC1C3CCC4=CC(=O)CC[C@]4(C)C3CC[C@@]12C (stereo not given in full) | 32.1% (inactive) | 47.6% (inactive) | 82.4% (inactive) | 88.5% (inactive) | 44% (inactive) | 99.7% (inactive) | 70.7% (inactive) | 54.3% (inactive) | 86.2% (inactive) | 60.4% (inactive) | 74.3% (inactive) | 79.7% (inactive) | 77.8% (inactive) | 83.3% (inactive) | 59% (inactive) | 48.2% (inactive) | 79.3% (inactive) | 70.8% (inactive)
3 | O=C(N/N=C/c1ccc(Cl)cc1)c1ccc(Cc2n[nH]c(=O)c3cccnc23)cc1 | 135% (inactive) | 117% (inactive) | 100% (inactive) | 99.7% (inactive) | 106% (inactive) | 103% (inactive) | 102% (inactive) | 106% (inactive) | 108% (inactive) | 101% (inactive) | 99.4% (inactive) | 100% (inactive) | 95.5% (inactive) | 113% (inactive) | 95.8% (inactive) | 94.5% (inactive) | 89.8% (inactive) | 108% (inactive)
4 | O=C(Nc1nc(-c2ccccc2)nc2c1sc(=S)n2-c1ccccc1)C(F)(F)F | 89.8% (inactive) | 88.5% (inactive) | 86.6% (inactive) | 105% (inactive) | 92.3% (inactive) | 91.6% (inactive) | 106% (inactive) | 105% (inactive) | 96.6% (inactive) | 95.7% (inactive) | 71.1% (inactive) | 98.9% (inactive) | 99.8% (inactive) | 103% (inactive) | 87% (inactive) | 78.8% (inactive) | 123% (inactive) | 91.3% (inactive)
5 | COc1cc(-c2nn(-c3cccc(NC(=O)NCCNS(=O)(=O)c4ccc(Cl)cc4)c3)cc2-c2ccncc2)ccc1Cl | 1.18% (active) | -2.02% (active) | 8.88% (active) | 27.9% (inactive) | 33.3% (inactive) | 19.3% (inactive) | 25.2% (inactive) | 2.8% (active) | 18.8% (inactive) | 71% (inactive) | 23.8% (inactive) | -11.6% (active) | 2.25% (active) | 18.9% (inactive) | 4.85% (active) | 0.871% (active) | -9.49% (active) | 7.63% (active)
6 | CCOC(=O)C1=CSC2=NC3=C(CCC/C3=C\c3ccc(Cl)cc3)C(c3ccc(Cl)cc3)N12 (stereo not given) | 89.6% (inactive) | 6.15% (active) | 93.7% (inactive) | 103% (inactive) | 94.7% (inactive) | 94.7% (inactive) | 109% (inactive) | 100% (inactive) | 91.9% (inactive) | 98.1% (inactive) | 77.4% (inactive) | 98.4% (inactive) | 79.1% (inactive) | 100% (inactive) | 31.3% (inactive) | 49.7% (inactive) | 101% (inactive) | 66.7% (inactive)
7 | CO[C@H]1CC(O[C@@H]2/C(C)=C/C[C@@H]3C[C@@H](C[C@]4(C=C[C@H](C)[C@@H](C5CCCCC5)O4)O3)OC(=O)[C@@H]3C=C(C)[C@@H](O)[C@H]4OC/C(=C\C=C\[C@@H]2C)[C@]43O)O[C@@H](C)C1O[C@H]1C[C@H](OC)[C@@H](O)[C@H](C)O1 (stereo not given in full) | -52.8% (active) | -25.1% (active) | -25.9% (active) | -65.3% (active) | -46.8% (active) | -84.1% (active) | -54.7% (active) | -96.9% (active) | -40.4% (active) | -65.1% (active) | -51.2% (active) | -68.9% (active) | -97.1% (active) | -92.7% (active) | -24.1% (active) | -98.1% (active) | -92.3% (active) | -88.6% (active)
8 | CC(C)Cc1ccc([C@H](C)C(=O)O)cc1 | 99.9% (inactive) | 115% (inactive) | 107% (inactive) | 107% (inactive) | 115% (inactive) | 119% (inactive) | 116% (inactive) | 111% (inactive) | 110% (inactive) | 108% (inactive) | 102% (inactive) | 107% (inactive) | 103% (inactive) | 110% (inactive) | 94.8% (inactive) | 103% (inactive) | 108% (inactive) | 108% (inactive)
9 | O=C(CSc1nccc(Nc2cccc3ccccc23)n1)c1ccc(Cl)cc1 | 90.9% (inactive) | 80% (inactive) | 92.3% (inactive) | 87.4% (inactive) | 98.7% (inactive) | 86.4% (inactive) | 69% (inactive) | 99.5% (inactive) | 99.7% (inactive) | 93.7% (inactive) | 76.1% (inactive) | 102% (inactive) | 101% (inactive) | 92.7% (inactive) | 99.5% (inactive) | 67.5% (inactive) | 101% (inactive) | 94.7% (inactive)
10 | C=CCn1c(SCC(=O)Nc2ccc(C(=O)/C=C/c3cc(OC)c(OC)c(OC)c3)cc2)nnc1-c1cc(-c2ccc(Cl)cc2)nc2ccccc12 | 62% (inactive) | -16.3% (active) | 52.1% (inactive) | 97.6% (inactive) | 87.9% (inactive) | 87.1% (inactive) | 88.4% (inactive) | 97.3% (inactive) | 83.7% (inactive) | 75.6% (inactive) | 78.4% (inactive) | 75% (inactive) | 92.9% (inactive) | 90.7% (inactive) | 38.6% (inactive) | 50% (inactive) | 103% (inactive) | 85.8% (inactive)
11 | COc1cc(C)ccc1Oc1nc(Nc2ccc(N3CCOCC3)cc2)ncc1NC(=O)Nc1cc(C(F)(F)F)cc(C(F)(F)F)c1 | 28.3% (inactive) | 61.9% (inactive) | 44.3% (inactive) | 106% (inactive) | 66.3% (inactive) | 101% (inactive) | 64% (inactive) | 51.9% (inactive) | 43.6% (inactive) | 46.6% (inactive) | 81.9% (inactive) | 78.3% (inactive) | 81.5% (inactive) | 82.6% (inactive) | 69.3% (inactive) | 22.6% (inactive) | 101% (inactive) | 63.5% (inactive)
12 | CNC(=O)c1cn2c3c(c(N4CCN(C)CC4)c(F)cc3c1=O)OC[C@@H]2C | 90.6% (inactive) | 96.3% (inactive) | 106% (inactive) | 105% (inactive) | 94.1% (inactive) | 102% (inactive) | 111% (inactive) | 107% (inactive) | 101% (inactive) | 102% (inactive) | 98.9% (inactive) | 104% (inactive) | 104% (inactive) | 99.9% (inactive) | 95.8% (inactive) | 104% (inactive) | 108% (inactive) | 100% (inactive)
13 | CCCCCOC(=O)Nc1nc(=O)n(C2O[C@H](C)[C@@H](O)[C@H]2O)cc1F (stereo not given in full) | 101% (inactive) | 101% (inactive) | 92.3% (inactive) | 104% (inactive) | 109% (inactive) | 93.4% (inactive) | 107% (inactive) | 106% (inactive) | 104% (inactive) | 96.4% (inactive) | 102% (inactive) | 102% (inactive) | 98.4% (inactive) | 99.1% (inactive) | 99.8% (inactive) | 101% (inactive) | 101% (inactive) | 103% (inactive)
14 | O=C1/C=C/[C@@H](O)[C@@H]2C[C@@H](O)C[C@H]2/C=C/CCC[C@@H](C(F)(F)F)O1 | 102% (inactive) | 97.7% (inactive) | 83.2% (inactive) | 107% (inactive) | 75.3% (inactive) | 96% (inactive) | 105% (inactive) | 69.8% (inactive) | 74.2% (inactive) | 92.5% (inactive) | 82.3% (inactive) | 123% (inactive) | 93.5% (inactive) | 93.9% (inactive) | 67.1% (inactive) | 109% (inactive) | 107% (inactive) | 99.3% (inactive)
15 | c1ccc2c(c1)Cc1ccccc1N2CCN1CCCCC1 | 94.1% (inactive) | 87.2% (inactive) | 91.2% (inactive) | 96.6% (inactive) | 95.2% (inactive) | 88.8% (inactive) | 83.5% (inactive) | 108% (inactive) | 113% (inactive) | 88.5% (inactive) | 90.3% (inactive) | 86.3% (inactive) | 106% (inactive) | 89.1% (inactive) | 89.4% (inactive) | 56.8% (inactive) | 86% (inactive) | 95.3% (inactive)
